# From PubChem BioAssay AID1572 (National Center for Advancing Translational Sciences (NCATS), 2009)
# Records with an inconclusive call do not appear. Calls of active or inactive are those of the source. The call rests on the fitted dose curve; in most records, active means well fitted curve in either direction with a large enough effect; inconclusive means small, poorly fitted or top-dose-only effect; inactive means flat fitted curve, though single readings scatter.
# Assay: Total Fluorescence Confirmation Counterscreen for Inhibitors of the Interaction of Thyroid Hormone Receptor and Steroid Receptor Coregulator 2
# Conditions: Texas Red total fluorescence, TRbeta/SRC2 FP artifact counterscreen; series mostly up to 92.2 µM; total fluorescence change, both ways: at the top concentration
# In short: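 Flags fluorescent or light-absorbing compounds: after 5 hr at ambient temperature, 0.6 uM TRbeta LBD plus 20 nM SRC2 Texas Red (1uM T3, 5% DMSO) read at 555/632 nm; TF = S + 2P from parallel and perpendicular channels.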
SMILES,"total fluorescence change, both ways",Potency
Nc1cccnc1Sc1cc(Cl)c(Cl)cc1Cl,6.8% (inactive),
Cc1nnc(SCC(=O)Nc2ccc(N(C)C)cc2)[nH]c1=O,4.51% [at 184 µM] (inactive),
Cn1c(-c2ccc(=O)[nH]c2)nc2ccccc21,5.74% (inactive),
Cc1cc2ccccc2n1CCNC(=O)C(C)Oc1ccccc1 (centres undefined),6.98% (inactive),
Cc1c(C#N)c(O)n(CCO)c(=O)c1N=Nc1ccc2c(c1)COC2=O,-2.59% (inactive),
CCOc1cc(C(c2c(C)[nH][nH]c2=O)c2c(C)[nH][nH]c2=O)ccc1OC(=O)c1cccc([N+](=O)[O-])c1,-4.45% (inactive),
Nc1cc(-c2ccccc2)c[nH]c1=O,-2.47% (inactive),
Cn1c(CCN2CCCCC2)nc2cc(NS(=O)(=O)c3ccc(Cl)cc3)ccc21,5.61% (inactive),
CCCc1nc2c(=O)n(C)c(=O)nc-2n(C)n1,4.23% (inactive),
COc1ccccc1Nc1cc2ccccc2c(=O)[nH]1,-10.5% (inactive),
N/C(Cc1cccc2ccccc12)=N\OC(=O)c1cccs1,29.5% (inactive),
C=CCNC(=O)/C(C#N)=C/c1c(C)nn(-c2ccc(Cl)cc2)c1Cl,4.25% (inactive),
CN(C)c1cc(Cl)c2nonc2c1N,1.14% (inactive),
O=C(O)/C=C/C(=O)Nc1ccc(SC(F)(F)C(F)(F)C(F)(F)F)cc1,6.28% (inactive),
CC1=NN(c2ccc(F)cc2)C(=O)C1C(c1cccc(O)c1)c1c(C)[nH]n(-c2ccc(F)cc2)c1=O (centres undefined),-16.4% (inactive),
COc1cc(NCCCC(C)N)c2ncccc2c1 (centres undefined),1.79% (inactive),
CCN(C(=O)C1CCCN(c2ncnc3onc(-c4ccc(F)cc4)c23)C1)c1ccccc1 (centres undefined),5.18% [at 184 µM] (inactive),
Cc1[nH][nH]c(=O)c1C(c1ccc(-c2ccccc2C(=O)O)o1)c1c(C)[nH][nH]c1=O,-3.55% (inactive),
CCOc1ccc(NC(=O)C(c2ccccn2)N(C(=O)CCl)c2ccc(F)cc2)cc1 (centres undefined),1.73% (inactive),
CN1c2ccccc2C(C)(C)C12C=Nc1c(ccc3ccccc13)O2 (centres undefined),3.13% (inactive),
CN1CCc2ccc3c4c2[C@]1(C)Cc1cccc(c1-4)OCO3,,100 µM [fluorescent] (active)
Cn1c(NNC(=O)c2c(F)cccc2F)cc(=O)n(C)c1=O,2.85% (inactive),
O=c1cc(C23CC4CC(CC(C4)C2)C3)[nH][nH]1,-5.37% (inactive),
Cc1ccc2c(CC(=O)Nc3c(C(=O)c4ccc(F)cc4)oc4ccccc34)coc2c1C,4.74% [at 184 µM] (inactive),
